The campaign covered roughly 350,000 compounds. About 7,000 (2%) were called active. The sample holds actives, similar compounds and a random draw of the others, so the mix is not that of the screen. Rule as the data show it: active = activation above about 40%; inconclusive = no clear call, values can overlap the other calls; inactive = below that.
Experiment: raisers of Bmi1 knock-in reporter signal – mouse ES cells, Bmi1 luciferase knock-in, single point, esBAF inhibitor project, primary screen (AID 602393);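 also: 0% = median of the plate's neutral control wells and 100% = double that signal; a rise in the Bmi1 reporter signal indicates esBAF inhibition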
Details: 24 h, at 12.5 µM, stronger effect = higher value, 100% = twice the neutral-well signal

| Compound | reporter increase |
| --- | --- |
| Cc1noc(C)c1S(=O)(=O)Nc1ccc2c(c1)C(=O)N([C@H](C)CO)C[C@@H](C)[C@@H](CN(C)Cc1ccccc1)OCCCC[C@@H](C)O2 | 3.09% (inactive) |
| COC(=O)N(C)C[C@H]1OCc2ccccc2-c2ccccc2C(=O)N([C@@H](C)CO)C[C@H]1C | 5.99% (inactive) |
| Cc1ccc(-c2nc(COC(=O)c3c(C)noc3C)cs2)cc1 | 76.6% (active) |
| C[C@H]1CN([C@@H](C)CO)S(=O)(=O)c2ccc(-c3ccncc3)cc2O[C@@H]1CN(C)C(=O)CC1CC1 | -3.03% (inactive) |
| O=C(NC(Cc1c[nH]c2ccccc12)C(=O)N/N=C/c1ccc(Br)cc1)c1cccs1 (stereo not given) | 4.44% (inactive) |
| COC(=O)c1sccc1N/N=C(\C)c1ccc(F)c(Cl)c1 | 11.8% (inactive) |
| Oc1ccc(-c2cccc(-c3ccc(O)cc3)c2)cc1 | 57.6% (active) |
| C[C@H](CO)N1C[C@H](C)[C@@H](CN(C)C(=O)Nc2ccc3c(c2)OCO3)Oc2ccc(NS(=O)(=O)c3ccc(Cl)cc3)cc2CC1=O | -3.55% (inactive) |
| C[C@H](CO)N1C[C@H](C)[C@H](CN(C)Cc2ccc(C(F)(F)F)cc2)Oc2ccc(NC(=O)CCCCCC(=O)Nc3ccccc3N)cc2CC1=O | -12.1% (inactive) |
| O=C(CN1CCOCC1)Nc1ccc(NC(=O)CN2CCOCC2)c(Cl)c1 | 3.57% (inactive) |
| COCC#Cc1cnc2c(c1)C(=O)N([C@H](C)CO)C[C@H](C)[C@H](CN(C)Cc1ccc(-c3ccccc3)cc1)O2 | -4.32% (inactive) |
| C[C@@H](O)C#Cc1ccc([C@H]2[C@H](CO)N3CCCCN(C(=O)c4ccc5c(c4)OCO5)C[C@@H]23)cc1 | -3.75% (inactive) |
| CC1CCc2c(sc3nc4n(c(=O)c23)CCS4)C1 (stereo not given) | 46.4% (active) |
| COc1ccc(S(=O)(=O)N[C@@H]2CC[C@@H](CC(=O)NCCc3ccccc3)O[C@@H]2CO)cc1 | 3.19% (inactive) |
| CC(C)NC(=O)N(C)C[C@@H]1OCc2ccccc2-c2c(n(C)c3ccccc23)C(=O)N([C@@H](C)CO)C[C@H]1C | -0.481% (inactive) |
| CCN1[C@@H]2Cn3c(ccc(C4=CCCCC4)c3=O)[C@H]1[C@@H](C(=O)N1CCCCC1)[C@@H]2CO | -1.1% (inactive) |
| COc1ccc(S(=O)(=O)N(C)C[C@H]2Oc3ccc(NC(=O)Nc4c(C)noc4C)cc3C(=O)N([C@@H](C)CO)C[C@@H]2C)cc1 | -2.46% (inactive) |
| CC1CCN(C(NC(=O)c2ccco2)C(=O)c2ccccc2)CC1 (stereo not given) | -0.711% (inactive) |
| N#Cc1ccc(-c2ccc3c(c2)[C@H]2[C@H](CCN2Cc2ccc4c(c2)OCO4)[C@@H](CO)N3)cc1 | -8.59% (inactive) |
| O=C(c1cc(-c2cccc(O)c2)on1)N1CCc2ccccc2C1 | 10.2% (inactive) |

— PubChem BioAssay AID602393 (Broad Institute, 2012)
